Mtb FBA inh: Mtb fructose-bisphosphate aldolase inhibition; P9WQA3; purified M. tuberculosis FBA, fluorescence read-out; inhibition, % at 1 µM; actives 2.3% (n = 360,000); AID 588726; in the data active = inhibition above about 27%;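 note: 0% = vehicle and 100% = reference inhibitor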
Target sequence (P9WQA3 whole entry, looked up): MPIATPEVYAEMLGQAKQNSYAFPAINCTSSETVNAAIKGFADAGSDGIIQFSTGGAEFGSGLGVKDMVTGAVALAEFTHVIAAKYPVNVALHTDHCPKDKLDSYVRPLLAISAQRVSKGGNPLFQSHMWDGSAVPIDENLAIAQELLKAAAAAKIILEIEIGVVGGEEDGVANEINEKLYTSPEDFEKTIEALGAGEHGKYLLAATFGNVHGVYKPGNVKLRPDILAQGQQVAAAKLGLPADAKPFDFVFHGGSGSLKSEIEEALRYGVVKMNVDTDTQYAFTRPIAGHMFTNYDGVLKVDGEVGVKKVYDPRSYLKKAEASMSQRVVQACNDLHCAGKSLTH
RecA splice inh: blocks M. tuberculosis RecA intein splicing | actives 0.75% (n = 290,000) | AID 2221 | cell-free RecA intein splicing, fluorescence | inhibition, % (test concentration not listed) | P9WHJ3; in the data active = inhibition above about 30%;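 note: 0% = vehicle wells and 100% = reference inhibitor control wells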
CCHF vOTU inh: blocks the CCHF virus ovarian tumor domain protease. inhibition, % at 11.5 µM. actives 0.55% (n = 370,000). CCHFV vOTU protease, Pep-AMC fluorescence; note: 0% = vehicle wells with enzyme and 100% = no enzyme wells
GDH-TPI inh: inhibits GDH-TPI coupling enzymes, artifact for Mtb FBA screen | actives 1.2% (n = 360,000) | inhibition, % at 4.8 µM | GDH-TPI coupled enzyme counterscreen, NADH absorbance;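 note: 0% = DMSO wells and 100% = wells lacking the enzyme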
* hit, by the source's call; . = no result given; + = active, no number. The list is not random: actives were taken first. Their share in the collection is about 4.2%. Cut-off read from the data, not from the text of the source, unless noted: active = inhibition above about 30%; inactive = the rest.

SMILES	Mtb FBA inh	RecA splice inh	CCHF vOTU inh	GDH-TPI inh
COc1ccc(C(=O)NC(CCSC)C(=O)N2CCCCCC2)cc1 (centres undefined)	-3	1	14	3
CCOC(=O)c1cnc2ccc(C(=O)OC)cc2c1NCCCN1CCOCC1	19	-4	-14	53*
N#Cc1nc(-c2cccs2)oc1NCC1CCCO1 (centres undefined)	+	-3	-305	19
Cc1ccc(CN2CCSc3ccc(C(=O)NCCCN4CCOCC4)cc32)cc1	162*	-14	-136	9
O=C(CCCN1C(=O)/C(=C\c2ccccc2)SC1=S)Nc1ccc(O)cc1C(=O)O	0	41*	27	25
C=CCn1c(O)c(N=NC(=S)Nc2ccc(OC)cc2)c2ccccc21	-10	8	7	19
CCCN1C(=O)c2ccccc2NC1c1ccc(O)c(OCC)c1 (centres undefined)	45*	-2	-80	6
O=C(O)c1cc(-c2cccs2)nc2ccc(F)cc12	+	2	-91	12
CN1N=C(C(=O)N2CCCC(N3CCN(c4ccc(F)cc4)CC3)C2)CCC1=O (centres undefined)	1	-2	1	-7
CCOc1ccccc1N1CCN(Cc2cccc(OC)c2OC)CC1	-3	-5	0	10
CCN1C(=O)c2ccccc2Sc2ccc(C(=O)NCCCN(CC(C)C)CC(C)C)cc21	4	11	9	5
O=C(NNS(=O)(=O)c1ccc(F)cc1)c1ccccc1	147*	-1	1	10
COc1ccc2c(C(c3ccccc3O)C3CCCN3S(=O)(=O)c3ccc(C)cc3)cn(C)c2c1 (centres undefined)	.	.	15	.
Cc1ccc2nc(-c3cccnc3)oc2c1	41*	-3	-8	-6
O=C(NCC1CCCO1)c1coc2nc3ccccc3nc12 (centres undefined)	126*	-9	-88	9
O=C1c2ccccc2-c2c1nc1c([n+]2[O-])CCCC1	-1	37*	10	-6
Cc1cc(/C=C(\C#N)C(N)=O)c(C)n1-c1ccc(N2CCOCC2)c([N+](=O)[O-])c1	-2	-1	-22	38*
O=C(Nc1sc(-c2ccccc2)cc1C(=O)O)c1ccccc1	11	-1	6	35*
O=C(N/N=C/C=C/c1ccccc1)c1cc(C2CC2)[nH]n1	-1	-1	6	67*
CCOc1ccc(-n2ccc(=O)c(C(=O)Nc3ccc(S(=O)(=O)Nc4nccs4)cc3)n2)cc1	2	3	16	33*
COc1ccc2cc(C(=O)NCCCN3CCCC3=O)[nH]c2c1	12	-1	-10	12
C=CCNc1nc(C(=O)OCC(=O)Nc2ccccc2C(F)(F)F)cs1	0	.	-14	-4
CCc1ccccc1N(CC(=O)NC(C)(C)CC)C(=O)CCC(=O)Nc1nccs1	4	-1	2	7
CCOC(=O)c1ccc(NS(=O)(=O)c2c(C)nc3sccn3c2=O)cc1	2	-2	4	35*
COC(=O)N/N=C/c1ccc(-c2ccccc2Cl)o1	0	1	9	35*
SMILES	Mtb FBA inh	RecA splice inh	CCHF vOTU inh	GDH-TPI inh
CNc1oc(-c2ccccc2)nc1C#N	181*	-3	-67	0
O=C(Nc1ccccc1C(=O)O)c1ccccc1	7	-1	0	1
COCc1[nH]nc2c1C(c1cc(OC)c(O)c(OC)c1)C(C#N)=C(N)O2 (centres undefined)	-2	-4	-1	5
CCc1cccc(NC(=O)Cn2cccc2)c1	-2	-1	-4	-2
C/C(=N\NC(=O)c1ccc2c(c1)OCO2)c1ccc(O)cc1	-1	1	4	33*
COc1ccc(NC(=O)CN(c2ccccc2F)S(=O)(=O)c2ccc(C)cc2)c(OC)c1	0	3	-10	6
CCOc1ccc(S(=O)(=O)N2CCC(C(=O)Nc3ccccc3N3CCCC3)CC2)cc1	5	.	19	13
CCNC(=O)C1(C)CCCN1Cc1c(F)cccc1F (centres undefined)	0	.	-1	1
Cc1ccc2nc(-c3cccc(S(=O)(=O)N(C)C)c3)cn2c1	5	-2	21	4
CCC(=O)NC(=S)Nc1ccc(NC(=O)c2cc3ccccc3o2)c(OC)c1	1	0	7	32*
COc1cc2c(c(OC)c1)[C@H](/C=C/c1ccccc1)[C@@H]([C@H](O)CO)OC2	.	.	-4	.
O=C(c1ccc(F)cc1)N1CCN(c2ccc([N+](=O)[O-])cc2-n2cccc2)CC1	2	11	0	12
Cc1ccc(S(=O)(=O)N2CCOCC2)cc1C(=O)OC(C)C(=O)NC1CCCC1 (centres undefined)	1	.	-7	2
CC(C)OC(=O)/C(=C\c1ccc2c(c1)c1ccccc1n2C)NC(=O)c1ccccc1	2	-3	0	21
COc1ccc(/C=C/C(=O)Nc2cc(S(=O)(=O)N3CCOCC3)ccc2OC)cc1	-3	.	-7	31*
O=C(COc1ccc2c3c(c(=O)oc2c1)CCCC3)N1C[C@H]2C[C@@H](C1)c1cccc(=O)n1C2	19	0	-8	4
Cc1ccc(-c2nc3cc(C)ccc3o2)cc1	-2	1	-3	10
CCOC(=O)/C(C#N)=C/N=c1ccc(C)cn1C	2	-4	-4	39*
CCN(CC)Cc1nc2nc(Cl)c(Cl)nc2[nH]1	1	.	-7	37*
C=CCn1c(=NC(=O)c2cccc(N3C(=O)CCC3=O)c2)sc2cccc(OC)c21	3	-1	-1	42*
Cc1cnc(C(=O)OC(C)C(=O)Nc2ccccc2-c2ccccc2)cn1 (centres undefined)	0	-3	0	5
COc1ccc(-c2sc3ccc(OC)cc3c2C#CCCO)cc1	8	-1	.	18
COc1ccc2nc(-c3ccccc3)[nH]c2c1	150*	-2	-42	6
CN(C)c1ccc(C=NN2C(=O)CSC2=S)c(Cl)c1	-7	.	16	36*
O=C(O)c1ccc(C=NN2CCCCCC2)cc1	4	.	11	36*
SMILES	Mtb FBA inh	RecA splice inh	CCHF vOTU inh	GDH-TPI inh
O=C(NCC(O)c1ccccc1)c1ccc(Cl)c(S(=O)(=O)N2CCCC2)c1 (centres undefined)	4	2	.	17
Cc1cc(=O)[nH]c(N/N=C/c2ccccc2C(F)(F)F)n1	-3	0	9	4
CCOc1ccccc1N1CCN(Cc2cn[nH]c2-c2ccc(F)cc2)CC1	31*	2	5	2
Cc1ccccc1C(=O)/C=C1\NC(=O)CS1	-2	.	10	48*
CCc1cccc(NC(=O)C2CCCN(S(=O)(=O)c3cccnc3)C2)c1 (centres undefined)	-1	-1	-8	-9
Cn1c(=O)c2cc(NC(=O)CC(C)(C)C)ccc2n1-c1ccccc1F	174*	.	-81	6
O=c1c2ccccc2nc(COc2ccccc2)n1/N=C/c1ccc(O)c(O)c1	4	3	7	34*
CC1CN(C(=O)CCC(=O)NCc2ccccn2)c2ccccc2O1 (centres undefined)	-2	-2	-8	1
COC(CNC(=O)c1coc2nc3ccccc3nc12)OC	120*	-8	-144	29
Cn1cccc1C(=O)N1CCN(S(=O)(=O)c2ccc(F)cc2)CC1	.	.	1	.

High-throughput results (PubChem BioAssay)
